# PubChem BioAssay (NCATS)
# Results filed as inconclusive are left out. Activity calls are given as the source filed them. Unless noted, the rule behind the calls is not given here.
# Legend:
# [1] = Immunotoxin (HA22) sensitization/mitigation study. Vehicle arm (PBS) (AID 1159510); conditions: cancer cells viability with PBS vehicle (HA22 study); series mostly up to 46.1 µM; note: potency is the fitted concentration of half-maximal effect
# [2] = Immunotoxin (SS1P) sensitization/mitigation study. Vehicle arm (DMEM) (AID 1159513); conditions: cell viability with vehicle (DMEM); series mostly up to 46.1 µM; note: potency is the fitted concentration of half-maximal effect
# [3] = qHTS Assay for Identifying Gametocytocidal Compounds (AID 743244; active = well fitted curve in the direction sought with a large enough effect; an effect the other way counts as inactive or inconclusive; note: potency is the fitted concentration of half-maximal effect;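 for max response: % is set by controls: 0 for no effect and ±100 for the full control effect; actives lower the fluorescent signal which means gametocytes are killed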); conditions: P. falciparum 3D7 stage III-V gametocytes, alamarBlue, 72 h; max response: stronger effect = lower value
# Summary of the method: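 Fluorescence at Ex 525/Em 598 nm, recorded 24 h after alamarBlue addition, reports residual metabolic activity of 3D7 gametocytes (stages III–V) following 72 h compound exposure at 37 °C, 5% CO2.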
# [4] = qHTS profiling for inhibitors of Plasmodium falciparum (3D7) proliferation (AID 743322);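 note: infected erythrocytes exposed to compound for 72 h before lysis; 100% = DMSO vehicle wells and 0% = 0.29 µM artemisinin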; conditions: P. falciparum 3D7 proliferation; at 28.7 µM (top of the series) unless noted
# Summary of the method: (§1)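 Erythrocytes infected with P. falciparum (0.3% parasitemia, 2.5% hematocrit) incubated with compounds 72 h at 37 C, 5% CO2. Lysis with saponin/Triton buffer containing SYBR Green I, overnight at room temperature in the dark; DNA fluorescence (485/535 nm) normalised to 0.29 uM artemisinin and DMSO.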
# [5] = qHTS profiling for inhibitors of Plasmodium falciparum (DD2) proliferation (AID 743323); conditions: lower = more inhibition; at 28.7 µM (top of the series) unless noted
# Summary of the method: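 Parasite proliferation measured via DNA-dye fluorescence, as uninfected erythrocytes lack DNA. Cultures at 0.3% parasitemia and 2.5% hematocrit incubated 72 h with compound; signal scaled between vehicle and 0.29 uM artemisinin wells.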
# [6] = qHTS profiling for inhibitors of Plasmodium falciparum (HB3) proliferation (AID 743324; active = well fitted curve in the direction sought with a large enough effect; an effect the other way counts as inactive or inconclusive;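 note: 100% = DMSO vehicle wells and 0% = artemisinin-treated control wells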); conditions: Plasmodium falciparum HB3 blood-stage proliferation; at 28.7 µM (top of the series) unless noted
# Summary of the method: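 P. falciparum HB3 grown in erythrocytes (0.3% parasitemia, 2.5% hematocrit final) with compound for 72 h at 37 C, 5% CO2. Parasite DNA detected by SYBR Green after saponin/triton lysis overnight; normalized to 0.29 uM artemisinin and DMSO.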
# [7] = qHTS profiling of the MIPE4 collection as inhibitors of Plasmodium falciparum (3D7) proliferation (AID 743344);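 note: scaled between DMSO vehicle wells and 0.29 µM artemisinin as full inhibition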; conditions: P. falciparum 3D7 in erythrocytes, SYBR Green DNA fluorescence, 72 h; at 28.5 µM (top of the series)
# Summary of the method: as §1
# [8] = qHTS profiling of the MIPE4 collection as inhibitors of Plasmodium falciparum (DD2) proliferation (AID 743345); conditions: P. falciparum Dd2 in erythrocytes, SYBR Green DNA, 72 h; at 28.5 µM (top of the series) unless noted
# Summary of the method: as §1
# [9] = qHTS profiling of the MIPE4 collection as inhibitors of Plasmodium falciparum (DD2) proliferation (Rep 2) (AID 743346); conditions: P. falciparum Dd2 in erythrocytes, SYBR Green DNA, 72 h; at 28.5 µM (top of the series)
# Summary of the method: as §1
# [10] = qHTS profiling of the MIPE4 collection as inhibitors of Plasmodium falciparum (HB3) proliferation (AID 743347);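 note: plate controls were DMSO vehicle wells for no effect and artemisinin wells for full effect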; conditions: P. falciparum HB3 in erythrocytes, SYBR Green DNA, 72 h; at 28.5 µM (top of the series)
# Summary of the method: as §1
smiles,measurement,setting,value
CCOC(=O)C1=C[C@@]2(CC)CCCN3CCc4c(n1c1ccccc41)[C@H]32,Potency,[1],inactive
same,Potency,[2],inactive
CCCCc1nc2cc(C=CC(=O)NO)ccc2n1CCN(CC)CC,Potency,[1],118 nM (active)
same,Potency,[2],264 nM (active)
Cc1cc(SCc2sc(-c3ccc(C(F)(F)F)cc3)nc2C)ccc1OCC(=O)O,Potency,[1],inactive
same,Potency,[2],inactive
COc1cc2c(cc1OC)CN(CCc1ccc(NC(=O)c3cccc4c(=O)c5cccc(OC)c5[nH]c34)cc1)CC2,Potency,[1],18700 nM (active)
same,Potency,[2],inactive
C[C@@]12O[C@@H](C[C@]1(O)CO)n1c3ccccc3c3c4c(c5c6ccccc6n2c5c31)CNC4=O,Potency,[3],5900 nM (active)
same,Potency,[1],209 nM (active)
same,Potency,[2],29.6 nM (active)
Cc1cc(Nc2nc(N[C@@H](C)c3ncc(F)cn3)ncc2Cl)n[nH]1,Potency,[1],inactive
same,Potency,[2],inactive
CCOc1cc(C=C2C(=O)N(c3ccccc3)N=C2C)cc(Cl)c1OCC(=O)OC,Potency,[1],18700 nM (active)
same,Potency,[2],inactive
CN(C)CC=CC(=O)Nc1cc2c(Nc3ccc(F)c(Cl)c3)ncnc2cc1O[C@H]1CCOC1,Potency,[1],1480 nM (active)
same,Potency,[2],6620 nM (active)
CO[C@H]1C=CC=C(C)C(=O)NC2=CC(=O)C(NCCN(C)C)=C(C[C@@H](C)C[C@H](OC)[C@@H](O)[C@@H](C)C=C(C)[C@@H]1OC(N)=O)C2=O,Potency,[3],46.9 nM (active)
same,Potency,[1],5.9 nM (active)
same,Potency,[2],3320 nM (active)
CC(=O)OCC(=O)[C@@]1(O)[C@H](C)C[C@H]2[C@@H]3C=C(C)C4=Cc5c(cnn5-c5ccccc5)C[C@]4(C)[C@@H]3[C@@H](O)C[C@@]21C,Potency,[1],1320 nM (active)
same,Potency,[2],26400 nM (active)
COc1ccc(-c2ccc3c(N4CCOC[C@H]4C)nc(N4CCOC[C@H]4C)nc3n2)cc1CO,Potency,[1],469 nM (active)
same,Potency,[2],10.5 nM (active)
Cc1[nH]c2ccccc2c1CCNCc1ccc(C=CC(=O)NO)cc1,Potency,[1],10.5 nM (active)
same,Potency,[2],29.6 nM (active)
Cn1cc(-c2ccc3nnc(Sc4ccc5ncccc5c4)n3n2)cn1,Potency,[1],inactive
same,Potency,[2],inactive
COCC(=O)NCC=Cc1ccc2ncnc(Nc3ccc(Oc4ccc(C)nc4)c(C)c3)c2c1,Potency,[1],23500 nM (active)
same,Potency,[2],18700 nM (active)
O=C(Nc1cc(Cl)cc2c1[nH]c1cnccc12)c1cccnc1,Potency,[2],13200 nM (active)
C1=CCOCc2cc(ccc2OCCN2CCCC2)Nc2nccc(n2)-c2cccc(c2)OCC1,remaining parasite growth % (stronger effect = lower value),[4],105%
same,"activity, percent of control",[5],107%
same,"remaining proliferation (% of control), lower = more inhibition",[6],115%
same,Potency,[1],3720 nM (active)
same,Potency,[2],2640 nM (active)
O=C1CCCC2=C1C(c1[nH]ncc1Cl)N=C(Nc1nc3ccccc3o1)N2 (stereo not drawn),Potency,[2],inactive
C=CCON=C(C[C@H]1O[C@@H]2O[C@]3(C)CC[C@@H]4[C@H](C)CC[C@@H]([C@H]1C)[C@@]24OO3)[C@H]1O[C@@H]2O[C@]3(C)CC[C@H]4[C@H](C)CC[C@@H]([C@@H]1C)[C@@]24OO3,Potency,[3],8.3 nM (active)
same,remaining parasite growth % (stronger effect = lower value),[4],-1.46%
same,"activity, percent of control",[5],0.0103%
same,"remaining proliferation (% of control), lower = more inhibition",[6],0.0213%
same,"parasite growth, % of DMSO control",[7],21.6%
same,"parasite growth remaining, % of DMSO control (lower = more inhibition)",[8],7.38%
same,"parasite growth, % of control (lower = inhibition)",[9],16.3%
same,"growth, % of control",[10],64.2%
same,Potency,[1],16.6 nM (active)
same,Potency,[2],235 nM (active)
Cc1cc2c(cc1C1(c3ccc(C(=O)O)cn3)CC1)C(C)(C)CCC2(C)C,Potency,[2],inactive
CC#C[C@]1(O)CC[C@H]2[C@@H]3CCC4=CC(=O)CCC4=C3[C@H](c3ccc(N(C)C)cc3)C[C@@]21C,Potency,[2],23500 nM (active)
Cc1ccccc1-n1c(Cn2cnc3c(N)ncnc32)nc2cccc(C)c2c1=O,max response,[3],15.4% (inactive)
same,remaining parasite growth % (stronger effect = lower value),[4],43.1%
same,"activity, percent of control",[5],37.6%
same,"remaining proliferation (% of control), lower = more inhibition",[6],24.9%
same,"parasite growth, % of DMSO control",[7],5.28%
same,"parasite growth remaining, % of DMSO control (lower = more inhibition)",[8],12.7%
same,"parasite growth, % of control (lower = inhibition)",[9],6.97%
same,"growth, % of control",[10],2.42%
same,Potency,[1],23500 nM (active)
CC(=O)Nc1ccc(OC[C@](C)(O)C(=O)Nc2ccc([N+](=O)[O-])c(C(F)(F)F)c2)cc1,max response,[3],0.149% (inactive)
same,remaining parasite growth % (stronger effect = lower value),[4],102%
same,"activity, percent of control",[5],97.8%
same,"remaining proliferation (% of control), lower = more inhibition",[6],71.3%
same,"parasite growth, % of DMSO control",[7],70.7%
same,"parasite growth remaining, % of DMSO control (lower = more inhibition)",[8],88.6%
same,"parasite growth, % of control (lower = inhibition)",[9],88.3%
same,"growth, % of control",[10],91.2%
same,Potency,[1],inactive
same,Potency,[2],inactive
Clc1ccc(-c2nc3sccn3c2C=NOCc2ccc(Cl)c(Cl)c2)cc1,Potency,[2],inactive
COc1cc2c(cc1OC)[C@@H]1C(=O)c3ccc4c(c3O[C@@H]1CO2)C=CC(C)(C)O4,Potency,[2],4180 nM (active)
Cc1cc(-c2nnc3n2CCCCC3)c(C)n1-c1ccc(F)cc1,Potency,[2],332 nM (active)
CC(C)[C@]12O[C@H]1[C@@H]1O[C@]13[C@]1(O[C@H]1C[C@H]1C4=C(CC[C@@]13C)C(=O)OC4)[C@@H]2O,max response,[3],-3.04% (inactive)
same,remaining parasite growth % (stronger effect = lower value),[4],103%
same,"activity, percent of control",[5],96.4%
same,"remaining proliferation (% of control), lower = more inhibition",[6],95.4%
same,Potency,[1],4.2 nM (active)
same,Potency,[2],7.4 nM (active)
COc1ccc(-c2c(-c3ccc(O)cc3O)n[nH]c2C)cc1,Potency,[2],16600 nM (active)
O=C(Oc1ccc([N+](=O)[O-])cc1)N1CCC(C(O)(c2ccc3c(c2)OCO3)c2ccc3c(c2)OCO3)CC1,max response,[3],-4.93% (inactive)
same,remaining parasite growth % (stronger effect = lower value),[4],26.6%
same,"activity, percent of control",[5],90.2%
same,"remaining proliferation (% of control), lower = more inhibition",[6],75.8%
same,"parasite growth, % of DMSO control",[7],63%
same,"parasite growth remaining, % of DMSO control (lower = more inhibition)",[8],78.9%
same,"parasite growth, % of control (lower = inhibition)",[9],33.6%
same,"growth, % of control",[10],77.1%
same,Potency,[1],5260 nM (active)
same,Potency,[2],inactive
